Compounds with a hit are over-represented: about 9.2% of the library has one in this group of screens.
HPGD inh – blocks human HPGD enzyme activity; purified HPGD, NADH fluorescence kinetic, PGE2 substrate; Potency, µM, without a hit: top-dose activity change, negative = inhibition, hits mostly inhibitors; 4.3% of 150,000 active; AID 894; also: % is scaled to controls: 0 for no effect and ±100 for the full control effect
Target sequence (P15428 whole entry, looked up): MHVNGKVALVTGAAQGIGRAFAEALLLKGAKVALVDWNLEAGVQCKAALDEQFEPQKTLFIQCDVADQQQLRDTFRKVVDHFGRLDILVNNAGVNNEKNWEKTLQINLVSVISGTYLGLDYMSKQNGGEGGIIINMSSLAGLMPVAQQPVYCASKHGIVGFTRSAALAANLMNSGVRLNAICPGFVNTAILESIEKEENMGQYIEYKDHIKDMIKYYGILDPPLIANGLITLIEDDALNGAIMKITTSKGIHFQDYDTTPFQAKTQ
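20 nM HPGD preincubated 15 min at room temperature with compound in 50 mM Tris-HCl pH 8, 0.01% Tween 20. Started with 1 mM NAD+ and 30 uM prostaglandin E2; NADH fluorescence (360/450 nm) read 5 times over 30-s intervals, last minus first.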
HTT aggregate – reduces HttQ103-GFP aggregates in PC12 cells; PC12 HttQ103-GFP aggregates, Acumen cytometry, 40 h; Potency, µM (titrated, usually from 46.1 µM), for inactives: top-dose activity change, negative = inhibition, actives largely listed as inhibitors; 1.1% of 220,000 active; AID 1688; active = well fitted curve in the direction sought with a large enough effect; inconclusive = small, poorly fitted or top-dose-only effect, or another doubt; inactive = no such curve, though single readings can be large; an effect the other way counts as inactive or inconclusive; also: % is scaled to controls: 0 for no effect and ±100 for the full control effect; nearly all actives have a fitted effect of over 60% in size
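Aggregates are detected as GFP objects 1–25 µm with signal 6 STDEV over background in lysates of induced PC12 cells. These carry Huntingtin exon 1 with 103 glutamines fused to GFP under an ecdysone promoter; compounds titrated.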
KDM4E inh – JMJD2E (human) inhibition. B2RXH2. JMJD2E catalytic domain, FDH-coupled NADH fluorescence (FDH is formaldehyde dehydrogenase). Potency, µM (doses to about 57.1 µM), inactives show at the highest dose activity change, negative = inhibition, most hits filed as inhibitors. 1.6% of 230,000 active. AID 2147;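 also: 0% = wells with enzyme and -100% = buffer wells without enzyme; nearly all actives have a fitted effect of over 50% in size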
Target sequence (B2RXH2 1-337 limits assumed): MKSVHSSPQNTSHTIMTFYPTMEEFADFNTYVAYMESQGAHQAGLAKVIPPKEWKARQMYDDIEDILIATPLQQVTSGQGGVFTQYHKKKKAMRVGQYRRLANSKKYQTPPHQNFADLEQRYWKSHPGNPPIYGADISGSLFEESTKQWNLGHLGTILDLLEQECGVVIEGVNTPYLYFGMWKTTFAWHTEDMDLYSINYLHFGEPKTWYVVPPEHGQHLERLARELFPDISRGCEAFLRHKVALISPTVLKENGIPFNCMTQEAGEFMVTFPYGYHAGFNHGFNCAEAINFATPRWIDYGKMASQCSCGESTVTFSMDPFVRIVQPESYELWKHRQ
ALDH1A1 inh – blocks purified human ALDH1A1 activity | Purified ALDH1A1, NADH fluorescence, propionaldehyde substrate | 7.3% of 220,000 active | P00352 | AID 1030 | Potency, µM (doses to about 75.3 µM), inactives show at the highest dose activity, negative = inhibition, hits mostly inhibitors;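 also: plate controls were no enzyme wells and a reference inhibitor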
HTT ATP protect – protects HTT-Q103 PC12 cells, measured by ATP; PC12 HTT-Q103 induced, cytoprotection, ATP luminescence, 40 h; Potency, µM (doses to about 56.4 µM), inactives show cytoprotection (ATP increase), most hits filed as activators; 0.14% of 230,000 active; active = well fitted curve in the direction sought with a large enough effect; inconclusive = small, poorly fitted or top-dose-only effect, or another doubt; inactive = no such curve, though single readings can be large; an effect the other way counts as inactive or inconclusive; also: % of control where 0% means no effect; nearly all actives have a fitted effect of over 45% in size
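PC12 cells stably carrying ecdysone-inducible Htt exon 1 (Q103)–GFP were induced with 100 nM tebufenozide (final) alongside library compounds in a dose series. Cytoprotection was scored as retained ATP by ATPlite luminescence.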
LMNA splice mod – LMNA splicing modulation; HeLa LMNA splicing GFP/RFP minigene ratio, 48 h; AID 1487; 0.01% of 200,000 active; Potency, µM (series often up to 46.1 µM), inactives show at the top dose ratio change, negative = inhibition, usual class: inhibitors; active = well fitted inhibition curve with a large enough effect in the signal ratio, with a control signal flat, not every such curve was filed as active; inconclusive = small, poorly fitted or top-dose-only effect, or effect the other way, or a change in a side signal; the % refers to the signal ratio; also: % is scaled to controls: 0 for no effect and ±100 for the full control effect
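S3 HeLa cells stably expressing lamin A-EGFP splicing minigene plus DsRed2, 600 cells/well, 48 h compound exposure at 37C. Laser-scanning cytometry; analysed as GFP (500-530 nm)/RFP (575-640 nm) total intensity ratio; 0.5% DMSO vehicle.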
An asterisk follows results filed as active; [ ] = another dose, or the depositor's remark. Unless noted, calls follow the shape of the dose curve; as a rule, active = well fitted inhibition curve with a large enough effect (not every such curve was filed as active); inconclusive = small, poorly fitted or top-dose-only effect, or another doubt; inactive = no such curve, though single readings can be large or run the other way. Potency is read from the fitted curve at half-maximal effect.

CNCCc1c[nH]c2ccc(O)cc12 was read as HPGD inh -5.0%, KDM4E inh 22.4µM*, ALDH1A1 inh 1.9%, HTT ATP protect -16.6%[1.9 µM] and LMNA splice mod inconclusive.
`O=c1[nH]sc2cc(F)ccc12` gave HTT aggregate -101.0%, KDM4E inh -17.6%, ALDH1A1 inh 1.41µM*, HTT ATP protect inconclusive and LMNA splice mod inconclusive.
For C=C(C)[C@@H]1CN[C@H](C(=O)O)[C@H]1CC(=O)O the results were HTT ATP protect -20.2%[1.9 µM].
CSSC was read as HPGD inh -5.1%, ALDH1A1 inh 2.8% and HTT ATP protect -9.7%.
Screening OC[C@H]1CCCN2CCCC[C@@H]12 returned HTT ATP protect 7.7%.
For CCN(CC)c1ccc(/C=C2/C(=O)NC(=O)N(CC3CCCO3)C2=O)cc1 (stereo unspecified) the results were HPGD inh 35.5µM*, HTT aggregate 20.9%, KDM4E inh -6.9%, ALDH1A1 inh 0.631µM*, HTT ATP protect -8.8% and LMNA splice mod 3.7%.
CN(C)[C@@H]1C(=O)C(C(N)=O)=C(O)[C@]2(O)C(=O)C3=C(O)c4c(O)cccc4[C@@](C)(O)[C@H]3[C@H](O)[C@@H]12 was read as HPGD inh inconclusive, KDM4E inh 11.2µM*, ALDH1A1 inh inconclusive, HTT ATP protect 2.1%[40.3 µM] and LMNA splice mod inconclusive.
For CCN1C[C@@]2(COC)[C@H](O)C[C@H](OC)[C@@]34[C@@H]5C[C@@]6(O)[C@H](OC(=O)c7ccccc7)[C@H]5[C@@](OC(C)=O)([C@H]([C@@H](OC)[C@H]23)[C@H]14)[C@H](O)[C@@H]6OC the results were HTT ATP protect -7.0%.
`Cc1cc(Cl)ccc1OCCCC(=O)NCc1cccs1` gave HPGD inh 31.6µM*, HTT aggregate 14.2%, KDM4E inh 4.0%, ALDH1A1 inh 2.6%, HTT ATP protect -2.9%[10 µM] and LMNA splice mod -18.7%.
O=C(O)C(O)(c1ccc(-c2ccccc2)cc1)c1ccc(-c2ccccc2)cc1 was read as HPGD inh -13.5%, ALDH1A1 inh -2.1%[13.5 µM] and HTT ATP protect 8.5%[10 µM].
`CCCC[N+](=O)[O-]` gave HPGD inh -5.5%, ALDH1A1 inh inconclusive and HTT ATP protect -14.3%.
`CC(C)c1ccc(N2C(=O)NC(=O)/C(=C/C=C/c3ccco3)C2=O)cc1` gave HPGD inh 3.16µM*, HTT aggregate inconclusive, KDM4E inh -17.4%, ALDH1A1 inh -9.0% and LMNA splice mod 12.4%.
CC[C@@]12CCCN3CC[C@@]4(c5ccc(OC)c(O)c5N(C(C)=O)[C@H]4CC1)[C@H]32 was read as HTT ATP protect 28.9%.
Screening NC(CCl)=N[C@H]1CN2CCC1CC2 returned HPGD inh -1.6%, ALDH1A1 inh inconclusive and HTT ATP protect 16.2%[10 µM].
CCOC(=O)c1ccc(NC(c2ccc(N(C)C)cc2)P(=O)(OC(C)C)OC(C)C)cc1 (stereo unspecified) was read as HTT aggregate -18.0%, KDM4E inh -27.9%, ALDH1A1 inh inconclusive, HTT ATP protect -29.4% and LMNA splice mod -21.8%[46 µM].
Screening Cc1ccc(OP(=O)(Oc2ccc(C)cc2)Oc2ccc(C)cc2)cc1 returned HPGD inh -0.1%, ALDH1A1 inh 7.9% and HTT ATP protect -58.5%.
Cc1cc(C)cc(N2C(=O)NC(=O)/C(=C\C=C\c3ccco3)C2=O)c1 was read as HPGD inh 10µM*, HTT aggregate inconclusive, KDM4E inh -14.0%, ALDH1A1 inh inconclusive, HTT ATP protect 11.3%[10 µM] and LMNA splice mod inconclusive.
Screening CN(C)[C@H]1C(=O)C(C(N)=O)=C(O)[C@]2(O)C(=O)C3=C(O)c4c(O)cccc4[C@@](C)(O)[C@H]3C[C@@H]12 returned HPGD inh -20.5%, HTT aggregate -9.9%[20.6 µM], KDM4E inh 11.2µM*, ALDH1A1 inh -8.7%[20.9 µM], HTT ATP protect -1.0%[40.3 µM] and LMNA splice mod inconclusive.
For CCN1CCN(S(=O)(=O)c2ccc(Cl)nc2)CC1 the results were HPGD inh -2.3%, HTT aggregate 9.5%, KDM4E inh 2.3%, ALDH1A1 inh 25.1µM*, HTT ATP protect -7.6% and LMNA splice mod 3.9%.
CC1=C2C3OC(=O)[C@H](C)[C@H]3CC[C@@]2(C)C=CC1=O (stereo partly specified) was read as HPGD inh 1.6%, KDM4E inh 11.6%, ALDH1A1 inh 5.1% and HTT ATP protect -6.3%[1.9 µM].
Screening CN(C)C1C(=O)C(C(N)=O)=C(O)[C@@]2(O)C(=O)C3=C(O)c4c(O)cccc4[C@@](C)(O)C3[C@H](O)C12 (stereo partly specified) returned HPGD inh inconclusive, KDM4E inh 2µM*, ALDH1A1 inh 7.08µM* and HTT ATP protect -14.6%[1.9 µM].
For CNCCc1c[nH]c2ccccc12 the results were HTT aggregate inconclusive, KDM4E inh inconclusive, ALDH1A1 inh 17.8µM*, HTT ATP protect -68.4% and LMNA splice mod -25.2%[46 µM].
Screening Cc1[nH]n(-c2ccccc2)c(=O)c1C(C[N+](=O)[O-])c1ccccc1Cl (stereo unspecified) returned HPGD inh -12.2%, HTT aggregate -5.5%, KDM4E inh -27.6%, ALDH1A1 inh inconclusive, HTT ATP protect 1.0% and LMNA splice mod -1.9%.
For c1nc[nH]n1 the results were HPGD inh 0.9%, ALDH1A1 inh 1.2% and HTT ATP protect -8.1%.
N[C@H](CCl)C(=O)O was read as HTT ATP protect -2.0%[1.9 µM].
`CCCCN1C(=O)/C(=C/C=C/c2ccco2)C(=O)NC1=S` gave HPGD inh 10µM*, HTT aggregate 21.3%, KDM4E inh -26.3%, ALDH1A1 inh 15.8µM*, HTT ATP protect 3.6%[10 µM] and LMNA splice mod -3.9%.
Screening C[C@@H](C(=O)O)c1ccc(C(=O)c2cccs2)cc1 returned HPGD inh -17.5%, HTT aggregate 29.5%[20.6 µM], KDM4E inh -0.3%[25.5 µM], ALDH1A1 inh -1.2%[20.9 µM], HTT ATP protect -0.2%[40.3 µM] and LMNA splice mod inconclusive.
For Oc1cc[c]([Hg][Cl])cc1 the results were HTT aggregate 2.51µM* and HTT ATP protect -99.0%.
`OC[C@H]1O[C@@H](n2cnc3cc(Cl)c(Cl)cc32)[C@H](O)[C@H]1O` gave ALDH1A1 inh inconclusive and HTT ATP protect -2.8%.
O=C(O)/C=C\c1ccc[c]([Sb])c1 was read as HPGD inh -3.9% and ALDH1A1 inh 8.2%[13.5 µM].
`O=C(O)[C@@H]1Cc2[nH]cnc2C(c2cccnc2)N1` (stereo partly specified) gave HPGD inh -13.4%, KDM4E inh inconclusive, ALDH1A1 inh -6.5% and HTT ATP protect -26.0%.
[N-]=[N+]=CC(=O)CC[C@H](N)C(=O)O was read as HPGD inh -4.7%, ALDH1A1 inh 3.4%[13.5 µM] and HTT ATP protect -18.1%[10 µM].
